# Reference: PubChem BioAssay (Tox21)
# Unmarked numbers belong to inactive results. Inconclusive results are not listed. Where a call stands in place of a potency, no number is given. The source made the active and inactive calls. Unless noted, the call rests on the fitted dose curve; in most records, active means well fitted curve in the direction sought with a large enough effect in the repeat runs; inconclusive means weak or mixed curves; inactive means no such curve, though single readings can be large; an effect the other way counts as inactive or inconclusive.
# Key:
# [1] = target: Luciferin 4-monooxygenase (Photinus pyralis) (UniProt P08659); experiment: qHTS assay to identify small molecule inhibitors of firefly luciferase (AID 1224835); further: nearly all actives have a fitted effect of over 25% in size
# How it was run: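 Quantitative HTS format; KM concentrations of both substrates. Purified P. pyralis FLuc activity quantified from luminescence images.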
# [2] = qHTS assay to identify small molecule agonists of the constitutive androstane receptor (CAR) signaling pathway - cell viability counter screen (AID 1224836); further: nearly all actives have a fitted effect of over 45% in size
# How it was run: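 Using CellTiter-Fluor, viability of HepG2 cells harbouring hCAR and CYP2B6-2.2kb was measured following 23 h incubation with a 15-concentration compound series plus PK11195 (0.75 uM final).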
# [3] = qHTS assay to identify small molecule antagonists of the constitutive androstane receptor (CAR) signaling pathway - cell viability counter screen (AID 1224837); further: nearly all actives have a fitted effect of over 45% in size
# How it was run: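 Counter screen run in HepG2-CYP2B6-hCAR cells: 4 hr settle, compound titration (15 concentrations) with 50 nM CITCO, 23 hr at 37 C/5% CO2, CellTiter-Fluor fluorescence.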
# [4] = target: Nuclear receptor subfamily 1 group I member 3 (Homo sapiens) (UniProt Q14994); experiment: qHTS assay to identify small molecule antagonists of the constitutive androstane receptor (CAR) signaling pathway (AID 1224838);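 further: HepG2 cells stably expressing hCAR with CYP2B6 luciferase reporter stimulated by CITCO; nearly all actives have a fitted effect of over 40% in size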
# How it was run: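 Cell line: HepG2 double-stable for hCAR and CYP2B6-2.2kb reporter. Agonist: CITCO, 50 nM final. Compounds: 15 concentrations, 24 h, 37 C. Detection: ONE-Glo luminescence.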
# [5] = target: Nuclear receptor subfamily 1 group I member 3 (Homo sapiens) (UniProt Q14994); experiment: qHTS assay to identify small molecule agonists of the constitutive androstane receptor (CAR) signaling pathway (AID 1224839);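 further: HepG2 cells stably carrying human CAR and a CYP2B6 luciferase reporter; nearly all actives have a fitted effect of over 15% in size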
# How it was run: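 Double-stable HepG2 cells (hCAR, CYP2B6-2.2kb) seeded 4 h before compound addition. Exposure 24 h with 0.75 uM PK11195 final. Luciferase detected by ONE-Glo.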
# [6] = qHTS assay to identify small molecule antagonists of the estrogen related receptor signaling pathway with the pleiotropic PPARgamma coactivator (PGC) from Tox21 10K library - cell viability counter screen (AID 1224840; active means well fitted cell-killing curve with a large enough effect in the repeat runs, not every such curve was filed as active; further: nearly all actives have a fitted effect of over 40% in size)
# How it was run: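 Following seeding of 2,000 PGC/ERR cells/well and 6 hours' incubation, test compounds were delivered in DMSO. The plates then sat 17.5 hours at 37 C before a fluorogenic live-cell protease reagent (CellTiter-Fluor) was read after 30 min.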
# [7] = qHTS assay to identify small molecule antagonists of the estrogen related receptor signaling pathway with the pleiotropic PPARgamma coactivator (PGC) from Tox21 10K library (AID 1224841; call rule not given here; further: actives are mostly falling curves and most rising ones were filed inactive; nearly all actives have a fitted effect of over 50% in size)
# How it was run: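 qHTS antagonist format: PGC/ERR cells, 2k/well, compound in DMSO by pin transfer after 6 h attachment, 18 h treatment at 37 C, One-Glo luminescence read at 30 min.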
# [8] = qHTS assay to identify small molecule agonists of the estrogen related receptor signaling pathway with the pleiotropic PPARgamma coactivator (PGC) from Tox21 10K library (AID 1224842); further: nearly all actives have a fitted effect of over 15% in size
# How it was run: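 PGC/ERR reporter cells (NTP line) were seeded 2,000 per well, rested 6 h at 37 C/5% CO2, then pin-dosed with compounds in DMSO for 18 h at 37 C; luciferase read by One-Glo luminescence after 30 min at room temperature.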
# [9] = qHTS assay to identify small molecule agonists of the hypoxia (HIF-1) signaling pathway - cell viability counter screen (AID 1224844; calls by dose curve; further: nearly all actives have a fitted effect of over 50% in size)
# How it was run: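 Cells (HRE-bla ME-180, 2,000 per well) sat 5 hrs at 37C, got compound for 17 hrs, were read for CCF4-AM FRET, and were finally lysed with CellTiter-Glo for a 30 min room-temperature luminescence read.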
# [10] = qHTS assay to identify small molecule agonists of H2AX (AID 1224845; active means well fitted activation curve with a large enough effect in the signal ratio in the repeat runs, not every such curve was filed as active; the % refers to the signal ratio)
# How it was run: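 Wild-type CHO-K1 cells plated overnight, then exposed 3 hr at 37C to compounds at 15 concentrations (0.76% DMSO). Lysed, then HTRF anti-pH2AX(S139)-cryptate/anti-H2AX-d2 detection after 24 hr at room temperature; emissions 665 and 620 nm.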
# [11] = qHTS assay to identify small molecule agonists of the hypoxia (HIF-1) signaling pathway (AID 1224846; active means well fitted activation curve with a large enough effect in the signal ratio in the repeat runs, not every such curve was filed as active; the % refers to the signal ratio)
# How it was run: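 A low-serum medium (0.5% dialyzed FBS) holding 2,000 HRE-bla ME-180 cells per well is preincubated for 5 hrs, dosed with compounds by pintool, and kept a further 17 hrs at 37C, 5% CO2 before CCF4-AM FRET detection of beta-lactamase.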
# [12] = qHTS assay to identify small molecule agonists of H2AX - cell viability counter screen (AID 1224847; calls by dose curve; further: top concentration of the series differs between compounds; nearly all actives have a fitted effect of over 30% in size)
# How it was run: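 Quantitative HTS viability measurement: CHO-K1 wild-type cells in serum (10% FBS) medium, short 3 hr drug exposure at 37C with 0.76% DMSO, CellTiter-Glo luminescent detection.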
# [13] = qHTS assay to identify small molecule antagonists of the estrogen related receptor (ERR) signaling pathway from Tox21 library (AID 1224848); further: nearly all actives have a fitted effect of over 50% in size
# How it was run: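 Screening used an ERR reporter line supplied by NTP, exposed for 18 h at 37 C to library compounds delivered in DMSO. Signal was luciferase luminescence developed with ONE-Glo at room temperature for 30 min.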
# [14] = qHTS assay to identify small molecule agonists of the estrogen related receptor (ERR) signaling pathway from Tox21 library (AID 1224849; calls by dose curve; further: nearly all actives have a fitted effect of over 15% in size); details: ERR reporter cell line, ONE-Glo luciferase, 18 h; at 92.4 µM (top of the series) unless noted
# How it was run: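 Screening used an NTP-provided ERR luciferase cell line. Compounds in DMSO were added 6 h after seeding and left 18 h at 37 C before a 30 min ONE-Glo step and luminescence reading.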
# [15] = qHTS RealTime-Glo MT Cell Viability Assay in HepG2 cells - 24 hour (AID 1224867); further: nearly all actives have a fitted effect of over 50% in size
# How it was run: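 Real-time, nonlytic viability: 600 HepG2 cells/well mixed with NanoLuc enzyme plus prosubstrate; 5 h settle, compound (DMSO) added by pintool; luminescence monitored over 40 h at 37 C.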
# [16] = qHTS RealTime-Glo MT Cell Viability Assay in HEK293 cells - 32 hour (AID 1224868); further: nearly all actives have a fitted effect of over 50% in size; further: potency means the concentration at half of the fitted maximal effect
# How it was run: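 Cells + reagent dispensed (600 cells/well, HEK293) → 5 h at 37 C/5% CO2 → 23 nL compound in DMSO pinned → 40 h at 37 C → luminescence read at 0, 8, 16, 24, 32, 40 h.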
# [17] = A CellTox Green Cytotoxicity Assay to monitor cytotoxicity in HEK293 cells - 0 hour (AID 1224869); further: nearly all actives have a fitted effect of over 50% in size
# How it was run: (§1)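 Fluorescence intensity, read at 0, 8, 16, 24, 32 and 40 h of compound treatment, reflected dye binding to DNA of dead HEK293 cells; compounds (23 nL, DMSO) were added 5 h after plating cells with reagent.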
# [18] = A CellTox Green Cytotoxicity Assay to monitor cytotoxicity in HEK293 cells - 40 hour (AID 1224871); further: nearly all actives have a fitted effect of over 45% in size; further: potency means the concentration at half of the fitted maximal effect
# How it was run: as §1
# [19] = target: Thyrotropin receptor (Homo sapiens) (UniProt P16473); experiment: qHTS assay to identify small molecule agonists of the thyroid stimulating hormone receptor (TSHR) signaling pathway (AID 1224843; calls by dose curve; further: nearly all actives have a fitted effect of over 45% in size; further: potency means the concentration at half of the fitted maximal effect)
# How it was run: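 Cell line HEK293 with TSHR; density 800/well. Exposure 30 min RT. Readout HTRF cAMP (cAMP-d2/anti-cAMP-cryptate), 1 h RT before reading.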
# [20] = qHTS RealTime-Glo MT Cell Viability Assay in HepG2 cells - 40 hour (AID 1224870); further: nearly all actives have a fitted effect of over 50% in size
# How it was run: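 HepG2 cells mixed with RealTime-Glo MT reagents (NanoLuc plus cell-permeant prosubstrate) were seeded at 600 cells/well, incubated 5 h at 37 C/5% CO2, then pinned with compounds in DMSO; nonlytic luminescence tracked viability during 40 h treatment.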
# Sequence of Luciferin 4-monooxygenase (Photinus pyralis) (P08659 whole entry, looked up): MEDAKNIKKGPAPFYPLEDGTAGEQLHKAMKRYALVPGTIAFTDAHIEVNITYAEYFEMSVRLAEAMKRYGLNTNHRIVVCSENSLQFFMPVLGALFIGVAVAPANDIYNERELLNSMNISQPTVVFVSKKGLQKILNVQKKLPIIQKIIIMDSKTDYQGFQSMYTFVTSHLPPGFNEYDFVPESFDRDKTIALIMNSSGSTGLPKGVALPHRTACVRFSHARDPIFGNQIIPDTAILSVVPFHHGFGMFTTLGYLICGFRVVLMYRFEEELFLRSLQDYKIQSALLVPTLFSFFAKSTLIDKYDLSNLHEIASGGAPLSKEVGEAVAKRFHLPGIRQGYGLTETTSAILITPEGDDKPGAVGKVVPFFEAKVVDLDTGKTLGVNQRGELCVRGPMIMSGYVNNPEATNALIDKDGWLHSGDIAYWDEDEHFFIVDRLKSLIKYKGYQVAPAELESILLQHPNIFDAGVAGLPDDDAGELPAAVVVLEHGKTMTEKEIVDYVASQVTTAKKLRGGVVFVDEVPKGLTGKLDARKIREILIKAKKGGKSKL
# Sequence of Nuclear receptor subfamily 1 group I member 3 (Homo sapiens) (Q14994 whole entry, looked up): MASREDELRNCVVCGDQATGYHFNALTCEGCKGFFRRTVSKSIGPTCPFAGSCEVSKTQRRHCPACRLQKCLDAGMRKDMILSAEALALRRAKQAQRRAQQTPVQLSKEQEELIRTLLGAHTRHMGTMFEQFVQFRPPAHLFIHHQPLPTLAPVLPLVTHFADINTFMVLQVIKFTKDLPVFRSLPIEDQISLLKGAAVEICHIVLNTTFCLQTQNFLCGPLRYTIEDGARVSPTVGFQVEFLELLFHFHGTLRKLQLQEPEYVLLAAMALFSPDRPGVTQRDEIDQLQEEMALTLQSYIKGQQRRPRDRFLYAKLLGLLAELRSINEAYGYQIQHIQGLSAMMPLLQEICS
# Sequence of Thyrotropin receptor (Homo sapiens) (P16473 whole entry, looked up): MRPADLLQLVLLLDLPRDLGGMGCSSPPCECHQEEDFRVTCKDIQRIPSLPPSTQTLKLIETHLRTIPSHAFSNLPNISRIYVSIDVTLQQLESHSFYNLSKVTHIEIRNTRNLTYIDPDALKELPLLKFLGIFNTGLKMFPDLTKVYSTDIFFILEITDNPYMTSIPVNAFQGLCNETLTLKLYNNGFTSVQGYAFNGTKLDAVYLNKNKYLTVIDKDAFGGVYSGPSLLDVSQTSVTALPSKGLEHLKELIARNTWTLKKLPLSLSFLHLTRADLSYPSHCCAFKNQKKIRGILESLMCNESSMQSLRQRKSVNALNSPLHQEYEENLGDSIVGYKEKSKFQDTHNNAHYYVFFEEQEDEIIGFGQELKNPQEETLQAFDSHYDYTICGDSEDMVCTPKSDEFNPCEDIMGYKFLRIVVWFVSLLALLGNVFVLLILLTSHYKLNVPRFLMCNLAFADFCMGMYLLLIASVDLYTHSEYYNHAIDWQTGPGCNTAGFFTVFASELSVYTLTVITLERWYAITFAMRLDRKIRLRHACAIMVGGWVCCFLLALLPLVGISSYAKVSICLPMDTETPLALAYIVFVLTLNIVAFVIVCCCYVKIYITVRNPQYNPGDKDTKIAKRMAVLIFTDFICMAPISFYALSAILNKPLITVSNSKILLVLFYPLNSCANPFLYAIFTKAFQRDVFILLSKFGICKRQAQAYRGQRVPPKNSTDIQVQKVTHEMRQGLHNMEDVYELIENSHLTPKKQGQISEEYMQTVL
SMILES,Potency [1],Potency [2],Potency [3],Potency [4],Potency [5],Potency [6],Potency [7],Potency [8],Potency [9],Potency [10],outcome [11],Potency [12],Potency [13],"activity change, positive = activation [14]",Potency [15],Potency [16],Potency [17],Potency [18],Potency [19],Potency [20]
CCOC(OCC)C(=O)c1ccccc1,inactive,inactive,inactive,inactive,inactive,inactive,inactive,inactive,inactive,inactive,inactive,inactive,inactive,1.64%,inactive,inactive,inactive,inactive,,
CCCN(CCc1cccs1)[C@H]1CCc2c(O)cccc2C1,inactive,inactive,inactive,inactive,inactive,inactive,inactive,inactive,,inactive,,,,-19.8% [at 42.5 µM],inactive,19 µM (active),inactive,23.9 µM (active),29.8 µM (active),inactive
CS(C)(=O)=O,inactive,inactive,inactive,inactive,inactive,,,inactive,inactive,inactive,inactive,inactive,inactive,,inactive,inactive,,,inactive,
COC(=O)CC#N,inactive,inactive,inactive,inactive,inactive,inactive,,,,inactive,inactive,inactive,,,inactive,inactive,inactive,inactive,inactive,inactive
